# Results as given in PubChem BioAssay AID485346 (Sanford-Burnham Center for Chemical Genomics, 2010).
# Out of some 330,000 compounds screened, about 10,000 (3%) were called active. The entries come from a sample that favours actives as a whole. Values without a mark were called inactive.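 The calls were made as follows: active = inhibition of at least 50% at 8 µM in the primary screen; inactive = the rest.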
# Molecular target: Protein Mdm4 (Homo sapiens) + E3 ubiquitin-protein ligase Mdm2 (Homo sapiens) (UniProt O15151+Q00987)
# Assay: inhibitors of human Mdm2-MdmX association, primary screen, cell-based, luminescence, split luciferase, SaOS-2, uHTS (AID 485346)
# Conditions: SaOS-2 split-luciferase Mdm2/MdmX complementation, at 8 µM, active compounds read high
# Sequence of Protein Mdm4 (Homo sapiens) + E3 ubiquitin-protein ligase Mdm2 (Homo sapiens) (O15151 whole entry, looked up): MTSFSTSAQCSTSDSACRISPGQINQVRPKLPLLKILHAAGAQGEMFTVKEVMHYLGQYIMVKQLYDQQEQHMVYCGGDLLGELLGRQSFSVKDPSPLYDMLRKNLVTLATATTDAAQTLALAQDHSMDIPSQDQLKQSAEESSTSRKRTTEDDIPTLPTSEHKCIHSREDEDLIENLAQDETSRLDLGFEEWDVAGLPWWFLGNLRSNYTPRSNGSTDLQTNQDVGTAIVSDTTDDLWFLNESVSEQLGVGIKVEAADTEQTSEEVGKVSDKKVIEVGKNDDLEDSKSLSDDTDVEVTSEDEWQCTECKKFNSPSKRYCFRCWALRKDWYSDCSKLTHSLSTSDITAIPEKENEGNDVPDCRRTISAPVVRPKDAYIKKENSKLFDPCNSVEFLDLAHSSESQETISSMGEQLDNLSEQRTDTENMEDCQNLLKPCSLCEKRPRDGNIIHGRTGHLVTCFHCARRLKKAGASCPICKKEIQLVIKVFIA
# Sequence of Protein Mdm4 (Homo sapiens) + E3 ubiquitin-protein ligase Mdm2 (Homo sapiens) (Q00987 whole entry, looked up): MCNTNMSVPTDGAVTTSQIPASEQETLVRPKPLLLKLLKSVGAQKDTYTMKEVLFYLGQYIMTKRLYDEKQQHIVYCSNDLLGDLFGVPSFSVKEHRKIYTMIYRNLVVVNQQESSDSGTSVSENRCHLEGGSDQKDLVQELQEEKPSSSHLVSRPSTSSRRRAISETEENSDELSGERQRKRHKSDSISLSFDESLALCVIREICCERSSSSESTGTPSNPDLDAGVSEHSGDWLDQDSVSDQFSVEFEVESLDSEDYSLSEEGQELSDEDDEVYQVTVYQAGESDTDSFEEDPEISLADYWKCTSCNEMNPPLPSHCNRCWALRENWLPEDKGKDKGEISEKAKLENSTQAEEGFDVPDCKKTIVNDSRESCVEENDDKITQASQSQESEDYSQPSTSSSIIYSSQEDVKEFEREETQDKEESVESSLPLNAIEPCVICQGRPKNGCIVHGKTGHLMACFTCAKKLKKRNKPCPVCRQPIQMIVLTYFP
row,SMILES,inhibition
1,Cc1ccc(NC(=O)Cn2nnc(C(=O)NCc3ccco3)c2N)c(C)c1,11.7%
2,O=C(COC(=O)c1ccc(Br)o1)NC12CC3CC(CC(C3)C1)C2,15.9%
3,COc1ccc(C(=O)OCC(=O)NCC2CCCO2)cc1[N+](=O)[O-] (stereo unspecified),-2.37%
4,CC(C)(C)[C@H]1C=C(C(=O)NCc2ccccc2)O[C@@H](OCc2ccc(CO)cc2)C1,29.5%
5,CCCCN(C)CCNC(=O)CSCc1ccc(C)cc1,7.69%
6,COc1ccc(N2CCN(CCNC(=O)Nc3cc(Cl)ccc3Cl)CC2)cc1,14.4%
7,CCOc1ccc(CCNC(=O)CSc2cc(=O)n(C)c3ccc(Cl)cc23)cc1OCC,4.16%
8,O=C(NNC(=O)c1cc(S(=O)(=O)N2CCCCC2)ccc1Cl)c1ccccc1O,16.6%
9,COc1cccc(/C=N/Nc2ccc(Cl)nn2)c1,-64.5%
10,COc1cc(C2CC(=O)Oc3cc(OC)c(OC)c(OC)c32)cc(OC)c1OC (stereo unspecified),-1.07%
11,Cc1cccc(N(CC(=O)N=Nc2c(O)[nH]c3ccccc23)S(C)(=O)=O)c1C,-22.1%
12,CCN(CCCNC(=O)CSc1cc(=O)n(C)c2cc(Cl)ccc12)Cc1ccccc1,54.7% (active)
13,CC(C)c1cc(C(=O)O)n[nH]1,5.75%
14,Cc1ccccc1CN1C(=O)c2ccccc2Sc2ccc(C(=O)NCCCN3CCOCC3)cc21,24.3%
15,COc1cc([N+](=O)[O-])ccc1NC(=O)COC(=O)CCOc1ccc(C)cc1,57.2% (active)
16,COc1cc2cc(C(=O)N/N=C/c3cccc(OC)c3OC)[nH]c2cc1OC,-21.6%
17,COc1ccccc1N1CCN(c2ncnc3sc(C)c(-c4ccccc4)c23)CC1,69.2% (active)
18,CCCCn1ccnc1C(=O)c1cccc(S(=O)(=O)N2c3ccccc3CC2C)c1 (stereo unspecified),55.3% (active)
19,CC(=N\NC(=O)c1cc(Br)ccc1O)/C(=N/O)C(=O)Nc1ccccc1,36.7%
20,NC(=O)Nc1ccc(C(=O)OCC(=O)NC2CCCc3ccccc32)cc1 (stereo unspecified),-3.47%
21,COc1ccc(Oc2cn[nH]c2-c2ccc(OC)cc2O)cc1,14.4%
22,CCOc1ccc(-n2c(O)c(/C=N/c3ccnn3Cc3ccncc3)c3ccccc3c2=O)cc1,2.6%
23,NC(=O)COc1ccc(C23CC4CC(CC(C4)C2)C3)cc1,-45%

row,SMILES,inhibition
1,C=CCC[C@@H](Cc1ccc(F)cc1)C(=O)O[C@H](CNC(=O)[C@H](CC=C)CC(=O)N(CCO)Cc1ccccc1)c1ccccc1,66.9% (active)
2,CN(C)c1ccc(/C=C/C(=O)c2ccc(O)cc2)cc1[N+](=O)[O-],11.6%
3,Cc1ccc(Cl)c(NC(=O)CN(C)CC(=O)Nc2ccc(F)c(F)c2F)c1Cl,-0.971%
4,O=C(NCCCN1CCOCC1)c1cnn2c(-c3ccccc3)cc(-c3ccccc3)nc12,37.7%
5,Cc1noc(C)c1S(=O)(=O)Nc1ccc(C(=O)N2CCN(c3ccc(F)cc3)CC2)cc1,16.2%
6,CCOC(=O)/C=c1\s/c(=C\c2ccc(C#N)cc2)c(=O)n1CC(=O)Nc1cccc(C)c1C,78% (active)
7,O=C(COC(=O)/C(=C/c1cccs1)c1cccs1)NCc1ccccc1Cl,-28%
8,COCCCC1CCN(C(=O)C2CCC(=O)N(C3CCCCCC3)C2)CC1 (stereo unspecified),27.9%
9,COc1ccc(C(=O)NC(C)Cn2nc(C)cc2C)cc1OC1CCN(C(C)=O)CC1 (stereo unspecified),2.18%
10,CCN1C[C@@H]2[C@@H]3C(=O)N(Cc4ccccc4)C(=O)[C@@H]3[C@](Cc3ccccc3)(C(=O)OC)N2C1=NC1CCCCC1,44.3%
11,COc1ccc(C(C(=O)NC2CCCC2)N(CCCO)C(=O)Cn2nnc(-c3ccc(C)o3)n2)cc1 (stereo unspecified),-6.39%
12,O=C(COC(=O)Cn1[nH]c(=O)c2ccccc2c1=O)Nc1c(Cl)cccc1C(F)(F)F,-4.75%
13,COCCn1c(C)cc(C(=O)CN2c3cccc4cccc(c34)S2(=O)=O)c1C,5.95%
14,CC(=O)C1=C(C)NC2=C(C(=O)CC(C)(C)C2)C1C (stereo unspecified),14.7%
15,CCOC(=O)c1c(NC(=O)c2ccc(S(=O)(=O)N(C)CC3CCCO3)cc2)sc2c1CC(C)(C)NC2(C)C (stereo unspecified),79.5% (active)
16,CCN(Cc1cc2cc(C)ccc2[nH]c1=O)S(=O)(=O)c1ccccc1,22.4%
17,Cc1ccc(NC(=O)Nc2nnc(-c3ccncc3)s2)cc1,45.1%
18,O=C1C(=O)N(CC2COc3ccccc3O2)c2ccccc21 (stereo unspecified),26.1%
19,CCOc1ccc(NC(=O)c2nc(SCC)ncc2Cl)cc1,46.8%
20,COc1ccccc1N1CCN(C(=O)c2c(-c3c(Cl)cccc3Cl)noc2C)CC1,15.5%
21,Cc1ccc(-c2nc(-c3ccncc3)no2)c(C)c1,-116%
22,COc1ccc(C(C[N+](=O)[O-])n2nc(C)cc2C)cc1 (stereo unspecified),69.3% (active)
23,CC(C)c1ccc(-c2noc(C3CCCN(S(C)(=O)=O)C3)n2)cc1 (stereo unspecified),2.01%

row,SMILES,inhibition
1,Cc1ccc(Nc2nc(N)nc(CSc3nnc(C)s3)n2)cc1,-6.62%
2,O=C(CNC(=O)Cc1ccccc1)N=Nc1c(O)[nH]c2ccc(Br)cc12,37.6%
3,COCCNC(=O)COc1ccc(N(C)S(=O)(=O)c2ccc3ccccc3c2)cc1,16.8%
4,COc1cc(/C=C2\Oc3ccc(C#Cc4ccc(O)cc4)cc3C2=O)cc(OC)c1,62.4% (active)
5,Cn1c2ccccc2c(=O)c2c(O)cccc21,5.57%
6,N#Cc1cccc(NC(=O)C2CCCN(C(=O)c3ccc(Cl)cc3)C2)c1 (stereo unspecified),27.2%
7,OCCNc1nc(Nc2ccc(Cl)c(Cl)c2)nc2ccccc12,80.6% (active)
8,O=[N+]([O-])/C=C/c1ccc2c(ccn2Cc2ccccc2)c1,95.5% (active)
9,COc1ccc(C(=O)CCC(=O)Nc2cccnc2)c(OC)c1,9.02%
10,CC(=O)Nc1ccc(S(=O)(=O)Nc2ccc(N3CCOCC3)c(F)c2)cc1,-7.04%
11,COc1ccccc1N(C)S(=O)(=O)c1ccc(Cl)c(C(=O)N2CCC(C(N)=O)CC2)c1,-6.16%
12,Cn1nc(C(=O)OCC(=O)N(Cc2ccccc2)C(C)(C)C)c2ccccc2c1=O,14.1%
13,CCC(C)NC(=O)c1ccc(N2CCC3(CC2)OCCO3)c([N+](=O)[O-])c1 (stereo unspecified),10.6%
14,COc1ccc(-c2sc3ccc(OC)cc3c2C#Cc2ccccn2)cc1,40.5%
15,O=C(Nc1ccncc1)c1ccc(Cl)c([N+](=O)[O-])c1,6.79%
16,COc1ccc2[nH]c(C(=O)N/N=C/c3cc(OC)c(OC)c(OC)c3)cc2c1,11.4%
17,COC(=O)c1sc(-c2ccc(C(C)(C)C)cc2)cc1NC(=O)/C=C/C(=O)O,59.5% (active)
18,CC(C)(C)Nc1nc(-c2ccccn2)nc2ccccc12,87.5% (active)
19,CCOC(=O)CNc1nc2ccccc2n2c(C)nnc12,1.6%
20,Cc1ccccc1NC(=O)c1ccccc1NS(=O)(=O)c1cccc2cccnc12,11.2%
21,COc1cccc2sc(N(CCCN(C)C)C(=O)C(c3ccccc3)c3ccccc3)nc12,92.5% (active)
22,COc1ccc(C2CC(c3cccs3)=NN2c2ccccc2)cc1 (stereo unspecified),-32.2%
23,COc1cc(OC)c(S(=O)(=O)Nc2ccccc2C(=O)O)cc1S(=O)(=O)Nc1ccccc1C(=O)O,13.2%

row,SMILES,inhibition
1,CCn1c(/C=C/c2ccc([N+](=O)[O-])o2)nc2ccccc2c1=O,46.9%
2,Cc1[nH]c(C)c(S(=O)(=O)N2CCN(c3cccc(C(F)(F)F)c3)CC2)c1C(=O)N1CCCC1,14.7%
3,O=C(NCCCO)c1cc2c([nH]c3ccccc32)c(-c2ccc(F)cc2)n1,40.9%
4,CS(=O)(=O)c1ccc2nc(NC(=O)c3ccc(Cl)nc3)sc2c1,20.5%
5,CCCCN(CC(=O)Nc1cccc(S(=O)(=O)N2CCCC2)c1)Cc1nc2ccccc2c(=O)[nH]1,15.4%
6,C=CCOc1c2ccc(C(=O)N(CC)c3ccc(OC)cc3)cc2nn1C,13.6%
7,CC1CCN(C(=O)c2cccc(S(=O)(=O)N3CCCc4ccccc43)c2)CC1,16.9%
8,COc1cccc(-n2c(SCC(=O)NC3CCCCC3)nc3n[nH]c(C)c3c2=N)c1,53.3% (active)
9,CCCCN1C(=O)/C(=C/C=C2/C=Cc3ccccc3N2CC)SC1=S,64.7% (active)
10,COc1cccc(C(=O)Nc2nc3ccc(S(C)(=O)=O)cc3s2)c1,-20.5%
11,CC(NC(=O)COC(=O)C1CCN(S(=O)(=O)c2ccccc2C(F)(F)F)CC1)c1ccccc1 (stereo unspecified),-7.62%
12,Cc1ccccc1-c1ccc(Nc2ccc(C(=O)N3CCOCC3)cc2)nn1,0.851%
13,CN(C)CCN(C(=O)CN1C(=O)c2ccccc2C1=O)c1nc2cc3c(cc2s1)OCCO3,-9.56%
14,O=C(Nc1nnc(-c2ccccc2)o1)c1cc(-c2cccs2)nc2ccccc12,51% (active)
15,CCCOc1ccccc1C1CC(=O)Nc2cc3c(cc21)OCO3 (stereo unspecified),56% (active)
16,O=C(NCC1CCN(Cc2ccccc2Cl)CC1)Nc1cccc(Cl)c1,24.2%
17,COCCN(C(=O)C(C)C)c1nnc(-c2ccc(C(C)(C)C)cc2)s1,-22.5%
18,COc1ccc(C(C)=O)cc1CSc1nc2nc(C)cc(C)n2n1,-8.43%
19,COc1ccc(NC(=O)[C@H](NC(=O)[C@@H]2Cc3ccccc3CN2)c2ccccc2)cc1,-1.06%
20,CC(C)c1ccc(NC(=O)COC(=O)c2ccc(CN3CCCC3=O)cc2)cc1,8.45%
21,O=C(COC(=O)c1cccnc1Cl)Nc1ccc(S(=O)(=O)N2CCOCC2)cc1,5.66%
22,COC(=O)c1ccc(Sc2ccc(F)cc2)c(N)c1,-11%
